# From PubChem BioAssay (NCATS)
# Where “and” joins values, the source holds several entries; their conditions need not be identical. Equal values may be shown once. Records with an inconclusive call do not appear. Calls of active or inactive are those of the source. Unless noted, calls come from the whole dose curve; as a rule, active = well fitted curve in the direction sought with a large enough effect; inconclusive = small, poorly fitted or top-dose-only effect, or another doubt; inactive = no such curve, though single readings can be large; an effect the other way counts as inactive or inconclusive.
# How the values were obtained:
# [1] = qHTS for Activators of Parkin Expression: LOPAC Validation Assay (NLuc Reporter) (AID 720572;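 note: 0% = DMSO and 100% = positive control compound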)
# Summary of the method: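 Parkin promoter-driven FLuc/NLuc neuronal reporter cells; 24 h plating, 7-pt dose response, 24 h at 37 C/5% CO2; FLuc then NanoLuc reagent, 10 min each, luminescence; DMSO/positive control normalized.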
# [2] = molecular target: T1, Hexokinase-4 (Homo sapiens) + Glucokinase regulatory protein (Homo sapiens) (UniProt P35557+Q14397); test: qHTS assay for inhibitors of recombinant human GCK-GKRP interaction: Diaphorase-coupled assay (AID 743205)
# T1 sequence (P35557 whole entry, looked up): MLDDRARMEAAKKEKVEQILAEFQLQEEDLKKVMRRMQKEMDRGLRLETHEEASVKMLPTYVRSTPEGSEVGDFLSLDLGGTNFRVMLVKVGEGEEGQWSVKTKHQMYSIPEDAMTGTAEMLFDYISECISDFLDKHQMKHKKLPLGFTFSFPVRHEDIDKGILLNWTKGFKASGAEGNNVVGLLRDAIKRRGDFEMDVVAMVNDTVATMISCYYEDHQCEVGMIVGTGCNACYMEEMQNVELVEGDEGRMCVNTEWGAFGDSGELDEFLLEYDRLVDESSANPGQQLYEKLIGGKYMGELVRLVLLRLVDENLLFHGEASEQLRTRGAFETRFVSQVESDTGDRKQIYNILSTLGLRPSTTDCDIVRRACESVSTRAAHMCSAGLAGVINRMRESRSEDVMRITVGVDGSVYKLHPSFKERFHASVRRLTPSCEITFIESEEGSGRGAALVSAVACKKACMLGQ
# T1 sequence (Q14397 whole entry, looked up): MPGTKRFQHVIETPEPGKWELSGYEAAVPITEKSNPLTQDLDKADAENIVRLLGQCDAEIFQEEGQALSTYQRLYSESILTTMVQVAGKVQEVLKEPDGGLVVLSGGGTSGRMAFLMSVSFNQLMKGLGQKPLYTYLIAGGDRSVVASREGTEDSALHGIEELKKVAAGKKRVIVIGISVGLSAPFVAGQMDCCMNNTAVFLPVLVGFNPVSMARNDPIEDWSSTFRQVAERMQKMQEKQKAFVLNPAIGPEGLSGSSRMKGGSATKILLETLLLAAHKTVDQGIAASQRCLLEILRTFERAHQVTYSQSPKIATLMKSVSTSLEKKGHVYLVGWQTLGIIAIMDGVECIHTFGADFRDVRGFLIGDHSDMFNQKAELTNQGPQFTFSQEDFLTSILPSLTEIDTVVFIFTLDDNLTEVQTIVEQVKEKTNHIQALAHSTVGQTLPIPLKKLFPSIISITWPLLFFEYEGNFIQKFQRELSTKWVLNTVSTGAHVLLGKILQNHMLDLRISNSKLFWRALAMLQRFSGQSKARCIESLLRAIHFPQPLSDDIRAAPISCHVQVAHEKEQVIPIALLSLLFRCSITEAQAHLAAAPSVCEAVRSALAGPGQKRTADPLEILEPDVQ
# Summary of the method: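 Inhibitors of the GCK–GKRP complex relieve GKRP suppression of GCK, detected through a G6PDH–diaphorase cascade reducing resazurin. Human GST-GCK and FLAG-GKRP are used at 10 nM with 5 mM glucose and 0.4 mM ATP.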
# [3] = molecular target: T1, Hexokinase-4 (Homo sapiens) + Glucokinase regulatory protein (Homo sapiens); test: qHTS assay for inhibitors of recombinant human GCK-GKRP interaction: ADP-Glo assay (AID 743206);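 note: plate controls were DMSO plus enzyme for no effect and no enzyme for full effect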
# Summary of the method: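 GST-GCK and FLAG-GKRP (15 nM each in the dispensed mix, with 2 uM S6P) react with 0.4 mM ATP and 5 mM glucose (final) in Hepes pH 7.6 for 60 min at room temperature. ADP is measured by ADP-Glo luminescence.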
# [4] = molecular target: T1, Hexokinase-4 (Homo sapiens) + Glucokinase regulatory protein (Homo sapiens); test: qHTS assay for inhibitors of recombinant human GCK-GKRP interaction: HTRF assay (AID 743207);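 note: 0% = DMSO with GCK present and -100% = DMSO wells lacking GCK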
# Summary of the method: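 Steps: dispense GCK–GKRP complex (5 nM each, GST- and FLAG-tagged) with 2 uM S6P; pin in compounds; add XL665/Eu-cryptate-labelled antibodies; incubate 60 min at room temperature; read time-resolved FRET at 665 and 615 nm.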
# [5] = qHTS Assay for Identifying Gametocytocidal Compounds (AID 743244); note: potency is the fitted concentration of half-maximal effect;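 for max response: % is set by controls: 0 for no effect and ±100 for the full control effect; actives lower the fluorescent signal which means gametocytes are killed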; settings: P. falciparum 3D7 stage III-V gametocytes, alamarBlue, 72 h; max response: stronger effect = lower value
# Summary of the method: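 Late gametocytes (III–V), P. falciparum 3D7; 72 h drug, then 24 h alamarBlue; resazurin reduction read by fluorescence.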
# [6] = qHTS profiling for inhibitors of Plasmodium falciparum (3D7) proliferation (AID 743322; call rule not given here;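 note: infected erythrocytes exposed to compound for 72 h before lysis; 100% = DMSO vehicle wells and 0% = 0.29 µM artemisinin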); settings: P. falciparum 3D7 proliferation; at 28.7 µM (top of the series) unless noted
# Summary of the method: (§1)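 Erythrocytes infected with P. falciparum (0.3% parasitemia, 2.5% hematocrit) incubated with compounds 72 h at 37 C, 5% CO2. Lysis with saponin/Triton buffer containing SYBR Green I, overnight at room temperature in the dark; DNA fluorescence (485/535 nm) normalised to 0.29 uM artemisinin and DMSO.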
# [7] = qHTS profiling for inhibitors of Plasmodium falciparum (DD2) proliferation (AID 743323; call rule not given here); settings: lower = more inhibition; at 28.7 µM (top of the series) unless noted
# Summary of the method: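 P. falciparum Dd2-infected erythrocytes (0.3% parasitemia, 2.5% hematocrit) exposed 72 h at 37 C, 5% CO2. Lysis with SYBR Green, overnight at room temperature, fluorescence 485/535 nm; normalized to 0.29 uM artemisinin and DMSO.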
# [8] = qHTS profiling of the MIPE4 collection as inhibitors of Plasmodium falciparum (3D7) proliferation (AID 743344; call rule not given here;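 note: scaled between DMSO vehicle wells and 0.29 µM artemisinin as full inhibition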); settings: P. falciparum 3D7 in erythrocytes, SYBR Green DNA fluorescence, 72 h; at 28.5 µM (top of the series) unless noted
# Summary of the method: as §1
# [9] = qHTS profiling of the MIPE4 collection as inhibitors of Plasmodium falciparum (DD2) proliferation (AID 743345; call rule not given here); settings: P. falciparum Dd2 in erythrocytes, SYBR Green DNA, 72 h; at 28.5 µM (top of the series) unless noted
# Summary of the method: as §1
# [10] = qHTS profiling of the MIPE4 collection as inhibitors of Plasmodium falciparum (DD2) proliferation (Rep 2) (AID 743346; call rule not given here); settings: P. falciparum Dd2 in erythrocytes, SYBR Green DNA, 72 h; at 28.5 µM (top of the series) unless noted
# Summary of the method: as §1
# [11] = qHTS profiling of the MIPE4 collection as inhibitors of Plasmodium falciparum (HB3) proliferation (AID 743347; call rule not given here;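 note: plate controls were DMSO vehicle wells for no effect and artemisinin wells for full effect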); settings: P. falciparum HB3 in erythrocytes, SYBR Green DNA, 72 h; at 28.5 µM (top of the series) unless noted
# Summary of the method: as §1
# [12] = qHTS for Activators of Parkin Expression: LOPAC Validation Assay (FLuc Reporter) (AID 720573;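 note: 0% = DMSO and 100% = positive control compounds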)
# Summary of the method: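 A neuronal cell line harbouring FLuc and NLuc reporters behind the Parkin promoter was exposed to compounds for 24 h. Firefly luciferase signal, measured after 10 min with detection reagent, was scaled to DMSO and positive-control wells.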
# [13] = qHTS assay for small molecule agonists of the antioxidant response element (ARE) signaling pathway measured by Nrf2-dependant transcriptional activity - cell viability counter screen (AID 720653; active = well fitted curve in the direction sought with a large enough effect in the repeat runs; an effect the other way counts as inactive or inconclusive; note: % is set by controls: 0 for no effect and ±100 for the full control effect); settings: ARE-bla HepG2 viability, CellTiter-Glo ATP luminescence, 16 h; stronger effect = lower value
# Summary of the method: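 Cytotoxicity counter screen: intracellular ATP quantified by CellTiter-Glo luminescence in the same ARE-bla HepG2 plates, after 16 h compound exposure and a 2 h beta-lactamase substrate step.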
# [14] = qHTS assay for cell viability of HEK293 cells (AID 743288); settings: ATP luminescence (CellTiter-Glo), 18 h; max response: stronger effect = lower value; note: % is set by controls: 0 for no effect and ±100 for the full control effect; nearly all actives have a fitted effect of over 50% in size
# Summary of the method: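 The Tox21 protocol used parental HEK293 cells treated for 18 h at 37 C with compounds delivered by pintool; ATP-coupled luminescence after 30 min at room temperature gave viability.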
# [15] = qHTS assay for cell viability of the p53RE-bla HCT-116 cell line (AID 743292); note: % is set by controls: 0 for no effect and ±100 for the full control effect; nearly all actives have a fitted effect of over 55% in size
# Summary of the method: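 CellSensor p53RE-bla HCT-116 cells (4,000/well) pre-incubated 5 h at 37 C, then exposed to compounds in DMSO for 16 h at 37 C. Viability read as ATP content by CellTiter-Glo luminescence after 30 min at room temperature.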
# [16] = qHTS profiling for inhibitors of Plasmodium falciparum (HB3) proliferation (AID 743324); settings: Plasmodium falciparum HB3 blood-stage proliferation; at 28.7 µM (top of the series) unless noted;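 note: 100% = DMSO vehicle wells and 0% = artemisinin-treated control wells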
# Summary of the method: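 P. falciparum HB3 grown in erythrocytes (0.3% parasitemia, 2.5% hematocrit final) with compound for 72 h at 37 C, 5% CO2. Parasite DNA detected by SYBR Green after saponin/triton lysis overnight; normalized to 0.29 uM artemisinin and DMSO.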
# [17] = qHTS assay for small molecule agonists of the antioxidant response element (ARE) signaling pathway measured by Nrf2-dependant transcriptional activity (AID 720636; active = well fitted curve in the direction sought with a large enough effect in the repeat runs; an effect the other way counts as inactive or inconclusive; note: % of control where 0% means no effect)
# Summary of the method: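 ARE-luc HepG2 cells carrying an Nrf2-responsive luciferase reporter, in medium with 1% dialyzed FBS, exposed to compound for 16 hr at 37 C, 5% CO2. Luminescence read 30 min after ONE-Glo addition.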
Compound,Potency [1],outcome [2],outcome [3],outcome [4],max response [5],remaining parasite growth % (stronger effect = lower value) [6],"activity, percent of control [7]","parasite growth, % of DMSO control [8]","parasite growth remaining, % of DMSO control (lower = more inhibition) [9]","parasite growth, % of control (lower = inhibition) [10]","growth, % of control [11]",outcome [12],Potency [5],max response [13],max response [14],Potency [15],"remaining proliferation (% of control), lower = more inhibition [16]",outcome [17]
Nc1nc2ccc(OC(F)(F)F)cc2s1,inactive,inactive,inactive,inactive,5.46% (inactive) and 13.2% (inactive),105%,105%,7.34%,7.7%,33.2%,7.48%,,,,,,,
CC(C)NCC(O)COc1ccc(COCCOC(C)C)cc1 (stereo unspecified),inactive,inactive,inactive,inactive,24.7% (inactive) and -10.9% (inactive) and -2.93% (inactive),,,78.7%,102%,98%,102%,inactive,,,,,,
Nc1ccc(S(=O)(=O)Nc2ccnn2-c2ccccc2)cc1,inactive,inactive,inactive,inactive,9.56% (inactive) and 18.4% (inactive),,,93.3%,103%,86.8%,94.4%,inactive,,,,,,
NNCCc1ccccc1,inactive,inactive,inactive,inactive,-2.24% (inactive) and 11.6% (inactive),,,88.8%,24.6%,79.6%,96.6%,inactive,,,,,,
CN1CCN(CCCN2c3ccccc3Sc3ccc(C(F)(F)F)cc32)CC1,inactive,inactive,inactive,inactive,,,,108%,97.5%,101%,83%,inactive,3.16 µM (active),,,,,
Cc1[nH]c(=O)c(C#N)cc1-c1ccc2nccn2c1,inactive,inactive,inactive,inactive,-5.81% (inactive) and 18.1% (inactive),105%,98.1%,,93.1%,113%,68.7%,inactive,,,,,,
CCOC(=O)N1CCC(=C2c3ccc(Cl)cc3CCc3cccnc32)CC1,inactive,inactive,inactive,inactive,,,,14.5%,56.2%,28.5%,13.8%,inactive,,,,,,
C1COC(NC(C2CC2)C2CC2)=N1,inactive,inactive,inactive,inactive,8.63% (inactive) and 12.8% (inactive),,,,,67.2%,82.6%,inactive,,,,,,
COc1ccc2nc(S(=O)Cc3ncc(C)c(OC)c3C)[nH]c2c1 (stereo unspecified),,,,,-5.18% (inactive) and -4.42% (inactive),,93.3% and 100%,,95%,72.1%,84.6%,,,1.66% (inactive),-16.7% (inactive),inactive,79.1% and 76.7%,
Cc1ccccc1C(OCCN(C)C)c1ccccc1 (stereo unspecified),inactive,inactive,inactive,inactive,21.5% (inactive) and -9.62% (inactive) and 11.5% (inactive),,,64.6%,60.2%,40.2%,87.3%,inactive,,-8.13% (inactive),-14.1% (inactive),,,inactive
